# Screening data: PubChem BioAssay, National Center for Advancing Translational Sciences (NCATS)
# Rows were chosen to be rich in hits. Some 7.6% of all compounds tested hit in one or more screens of this group.
# HEK293 cAMP cs – qHTS Assay for Agonists of the Thyroid Stimulating Hormone Receptor: Activators of Intracellular cAMP Concentrations in Parental HEK 293. parental HEK293 CNG cAMP sensor, membrane potential fluorescence. Potency, µM (series often up to 57.1 µM), usual class: activators. hit rate 2.5% among 73,000. AID 938, 2007; note: nearly all actives have a fitted effect of over 55% in size
#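 Parental HEK 293 cells stably expressing a modified CNG channel (no TSHR) report cAMP rise as membrane depolarization. Membrane potential dye with 100 uM RO 20-1724 was loaded for 60 min at room temperature, then compound added for 30 min; fluorescence read at 590 nm.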
# ERK AVP inh – qHTS Assay for Inhibitors of the ERK Signaling Pathway using a Homogeneous Screening Assay; HEK293-V1b, vasopressin-stimulated pERK AlphaScreen; hit rate 0.99% among 72,000; Potency, µM (top dose mostly 57.5 µM), usual class: inhibitors; note: nearly all actives have a fitted effect of over 55% in size
#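 V1b-HEK293 cells; cpd 30 min 37C; 25 nM vasopressin 5 min; lyse 10 min; AlphaScreen beads 5 hr RT. Normalized to DMSO basal and 25 nM vasopressin; AC50 by Hill fit.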
# TSHR agonist – qHTS Assay for Agonists of the Thyroid Stimulating Hormone Receptor | Thyrotropin receptor (Homo sapiens), P16473 | hit rate 0.48% among 73,000 | HEK293-CNG-TSHR cells (CNG channel as cAMP sensor), membrane potential dye, cAMP | AID 926, 2007 | Potency, µM (highest dose often 57.1 µM), most hits filed as activators; active = well fitted activation curve with a large enough effect in the main read-out, with a control signal flat, not every such curve was filed as active; inconclusive = small, poorly fitted or top-dose-only effect, or a change in a side signal; inactive = no such curve, though single readings can be large or run the other way; reference of the percent scale not stated here;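 note: the control signal comes from parental cells without the receptor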
# Target sequence (P16473 whole entry, looked up): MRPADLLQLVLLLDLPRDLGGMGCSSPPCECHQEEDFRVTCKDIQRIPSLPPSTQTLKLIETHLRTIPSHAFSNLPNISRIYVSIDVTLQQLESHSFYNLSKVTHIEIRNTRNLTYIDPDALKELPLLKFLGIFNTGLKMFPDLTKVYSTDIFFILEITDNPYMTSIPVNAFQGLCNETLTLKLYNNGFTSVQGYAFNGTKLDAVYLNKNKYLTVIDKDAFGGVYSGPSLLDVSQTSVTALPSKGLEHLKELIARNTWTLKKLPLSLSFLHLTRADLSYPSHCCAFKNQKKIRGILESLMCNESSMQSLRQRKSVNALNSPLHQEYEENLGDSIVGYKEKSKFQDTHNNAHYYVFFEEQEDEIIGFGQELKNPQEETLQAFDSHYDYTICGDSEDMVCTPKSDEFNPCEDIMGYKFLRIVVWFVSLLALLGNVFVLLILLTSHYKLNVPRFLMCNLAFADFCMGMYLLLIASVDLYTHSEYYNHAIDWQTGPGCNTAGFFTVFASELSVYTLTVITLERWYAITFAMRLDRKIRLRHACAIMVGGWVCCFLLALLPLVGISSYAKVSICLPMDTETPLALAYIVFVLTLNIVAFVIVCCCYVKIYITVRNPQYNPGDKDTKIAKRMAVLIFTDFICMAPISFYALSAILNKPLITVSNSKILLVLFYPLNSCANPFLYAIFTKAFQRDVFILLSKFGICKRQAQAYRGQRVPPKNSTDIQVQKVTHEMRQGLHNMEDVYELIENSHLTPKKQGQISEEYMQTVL
#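 cAMP rise detected as CNG-channel membrane depolarization by fluorescent dye (emission 590 nm), 30 min after compound, following 60 min dye loading containing 100 uM RO 20-1724 at room temperature. Cells: TSHR/CNG HEK 293, with parental CNG HEK 293 as control.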
# CRE-bla Fsk – Cell signaling CRE-BLA (Fsk stim); hit rate 2.5% among 71,000; CHO CRE-bla reporter (cAMP response element driving beta-lactamase), forskolin EC10, beta-lactamase ratio; Potency, µM (top dose mostly 38.2 µM), most hits filed as activators; active = well fitted activation curve with a large enough effect in the signal ratio, with a control signal flat, not every such curve was filed as active; inconclusive = small, poorly fitted or top-dose-only effect, or effect the other way, or a change in a side signal; the % refers to the signal ratio
#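 The 460nm/530nm emission ratio after CCF4 loading defined %Activity, from which AC50 values were obtained. CRE-bla CHO cells received compound dilution series together with an EC10 level of NKH 477 for 3 hours at 37 degrees Celsius.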
# Tau fil binding – qHTS Assay for Tau Filament Binding. Microtubule-associated protein tau (Homo sapiens), P10636. recombinant tau filaments, thioflavin S fluorescence, 15 h; filaments grown with octadecylsulfate alongside compound. Potency, µM (top dose mostly 57.1 µM). hit rate 2% among 71,000. AID 596, 2007;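 note: actives lower thioflavin S fluorescence by blocking filaments or displacing dye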
#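 ThS-based fibril read: tau 1 uM final, inducer ODS 30 uM final, 37 C for 15 h, ex 450/em 510 nm.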
# Hits are given with their value; i = inactive; ? = inconclusive; nt = no result given; [ ] = remark or other dose. Unless noted, calls come from the whole dose curve; as a rule, active = well fitted curve in the direction sought with a large enough effect; inconclusive = small, poorly fitted or top-dose-only effect, or another doubt; inactive = no such curve, though single readings can be large; an effect the other way counts as inactive or inconclusive.
SMILES,HEK293 cAMP cs,ERK AVP inh,TSHR agonist,CRE-bla Fsk,Tau fil binding
COc1ccc(Cn2c3nc4ccccc4nc3c3c(=O)n(Cc4ccco4)cnc32)cc1,i,i,i,12.6µM,15.8µM
CCOC(=O)OCC1OC(c2ccc(C(C)=O)cc2)C=CC1OC(=O)OCC (stereo not given),i[11.4 µM],i[11.5 µM],i[11.4 µM],nt,nt
COc1ccccc1NC(=O)c1cc2ccc(O)cc2o/c1=N\O,i,31.6µM,i,10µM,i
CN(C)CCN(Cc1ccccc1)S(=O)(=O)c1cccc2cccnc12,i,nt,i,i,i
CCOC(=O)CSc1nc2ccccc2c(=O)n1Cc1ccco1,?,i,?,i,i
O=C(CSc1nnc(-c2ccccc2)o1)N1CCN(c2ccccc2)CC1,i,i,i,i,10µM
N[C@@H](CO)C(=O)NNCc1ccc(O)c(O)c1O,i,i,i,i,i
COc1cccc(Cn2c(=O)c(C)nc3cnc(N4CCN(C)CC4)nc32)c1,i,i,i,?,i
CCCOn1nnnc1-c1ccccc1,i,i,i,i,i
C#C[C@]1(O)CC[C@@H]2[C@H]3CCC4=CCCC[C@@H]4[C@@H]3CC[C@@]21C,i,i,i,i,i
COc1cc(C2C3=C(Nc4ncnn42)c2ccccc2CC3)cc(OC)c1OC (stereo not given),i,i,i,0.5µM,i
Cc1csc(SCC(=O)Nc2cccc3nsnc23)n1,20µM,i,?,?,i
Cc1conc1NC(c1cccs1)c1ccc2cccnc2c1O (stereo not given),i,i,i,?,12.6µM
O=C(NC12CC3CC(CC(C3)C1)C2)c1cc2nc(-c3ccco3)cc(C(F)(F)F)n2n1,i,i,i,?,13µM
C/C=C\C1=C(CO)C(=O)[C@@H]2OC2C1=O (stereo not given in full),i[11.4 µM],i[11.5 µM],i[11.4 µM],nt,nt
Cc1noc(C)c1C(=O)OCC(=O)c1cc(C)n(Cc2ccccc2Cl)c1C,25µM,i,?,i,i
Cc1ccccc1-n1nc2c(c1NC(=O)c1cc3ccccc3oc1=O)CS(=O)C2 (stereo not given),i,i,i,2.51µM,i
Cc1cc(Cc2cc(C)cc(C(C)(C)C)c2O)c(O)c(Cc2cc(C)cc(C(C)(C)C)c2O)c1,i[11.4 µM],i[11.5 µM],i[11.4 µM],i[7.6 µM],i[11.4 µM]
c1coc(CNc2nc3sc4c(c3c3ncnn23)CCCC4)c1,i,i,i,6.3µM,i
c1ccc(-c2ccc(N3CCCC4(CCNCC4)C3)cc2)cc1,i,?,?,?,3.2µM
COC(=O)C1=C(C)N(Cc2ccco2)C(=O)C1,i,i,i,?,i
COc1cc(C(c2sc3nc(C)nn3c2O)N2CCN(c3ccccc3)CC2)cc(OC)c1OC (stereo not given),?,nt,?,2µM,i
CC(C)Sc1nc2c(cnn2-c2ccc(F)cc2)c(=O)[nH]1,?,nt,?,3.2µM,i
O=C(NCc1ccco1)c1cc(-c2cccnc2)nc2ccccc12,i,?,i,i,i
N#CCSc1nc2c(cc1C#N)CCCC2,?,i,?,13µM,i
SMILES,HEK293 cAMP cs,ERK AVP inh,TSHR agonist,CRE-bla Fsk,Tau fil binding
Cc1nc(N2CCC(C)CC2)c2oc3ccccc3c2n1,25.1µM,i,?,?,i
O=c1c2ccccc2nc(SCc2cn3ccsc3n2)n1-c1ccc(F)cc1,?,?,?,3.98µM,i
Cc1ccc(-n2ncc3c(=O)[nH]c(SC(C)C)nc32)cc1,i,nt,i[11.4 µM],2µM,i
O=C(Nc1nc2ccccc2n1CCOc1ccc(Cl)cc1)c1ccco1,25.1µM,i,?,?,i
O=C(COC(=O)c1cccc(NC(=O)c2ccco2)c1)c1ccc(Br)cc1,?,16µM,?,?,i[11.4 µM]
CCOC(=O)c1c(NC(=O)Cn2nnc3ccccc32)sc2c1CCC(C)C2 (stereo not given),i,i,i,?,i
CC(=O)O[C@H]1C2=CO[C@H](C)[C@H]3[C@H]4C5=C([C@H](O)[C@H]6O[C@@H]6C5=O)[C@H](O[C@H]4C)[C@@]23C(=O)[C@H]2O[C@@H]21,i[11.4 µM],i[11.5 µM],i[11.4 µM],nt,nt
C[C@@H](CNC1CCCCC1)OC(=O)c1ccccc1,i,i,i,i,i
COc1cc2cc(C(=O)O)n(C)c2c(OC)c1OC,i,i,i[11.4 µM],i,i
O=C(CSc1nc2ccccc2c(=O)[nH]1)c1cccs1,i,i,i,?,i
COc1ccc(C2OC3C(CO)OC(n4cnc5c(=O)[nH]c(N)nc54)C3O2)cc1 (stereo not given),nt,i,nt,nt,nt
CC(C)=NOC[C@@H](C)[C@H](OCc1ccccc1)C(C)C,i[11.4 µM],i[11.5 µM],i[11.4 µM],nt,nt
O=C(NCC1CCCO1)c1ccc(Cl)c(F)c1F (stereo not given),i,i,i,i,i
CCc1ccccc1NC(=O)CSc1nc2n[nH]c(C)c2c(=N)n1-c1ccc(OC)cc1,i,i,i,2.5µM,i
CCCC[C@@H]1C[C@H]1C(NC(=O)c1ccco1)c1ccc(-c2ccccc2)cc1 (stereo not given in full),i,i,i,i,i
N#Cc1cc2c(nc1SCc1cccnc1)CCCCC2,10µM,?,?,?,i
Cn1c(=O)c(-c2ccccc2)nc2cncnc21,4µM,i,?,i,i
C=CCOC(=O)C1=C(C)NC(SC)=C(C#N)C1c1ccc(OCC)cc1 (stereo not given),i,i,0.5µM,?,i
CCOC(=O)CSc1nc2c(sc(=S)n2Cc2ccco2)c(=O)n1-c1ccccc1,1.3µM,?,?,?,i
O=C(CSc1nc2ccccc2c(=O)[nH]1)c1ccc(O)c(O)c1,i,15.8µM,i[11.4 µM],i,i
CCOC(=O)c1c(C)c(C(=O)Nc2ccc3c(c2)OCCO3)c(C)n1C,i,i,i[11.4 µM],i,i
CCCN(CCC)C(=O)CSc1nc2n[nH]c(C)c2c(=N)n1-c1ccc(OC)cc1,i,?,i,1.6µM,i
COc1ccc(-c2nnc(SCc3nnc(-c4ccc(Cl)cc4)o3)n2-c2ccccc2)cc1,16µM,i,?,i,i
COc1ccc(CN(CCN(C)C)Cc2ccccc2)c(OC)c1,13µM,i,?,i,i
CS(=O)(=O)N1CCC2(CC1)CN(c1cccc(-c3ccccc3)c1)C2,i,i,i,i,i
Cc1nc2sc3c(c2c2nnc(SCC(=O)NCc4ccco4)n12)CCCC3,?,i,?,13µM,i
CN=CC1=C(O)c2ccccc2C1=O,?,?,?,?,i
Cn1c(=NC(=O)C2CCN(S(=O)(=O)c3cccs3)CC2)sc2ccccc21,i,i,25µM,i,i
